Screening data (PubChem BioAssay)
DT40 TDP1 CPT: growth inhibition of DT40 Tdp1-/-;hTDP1 cells with camptothecin (screen for TDP1 inhibitors) | chicken DT40 Tdp1-/-;hTDP1 cells + 20 nM CPT, ATP luminescence, 48 h | Potency, µM (titrated, usually from 46.2 µM), for the others: top-dose activity change, negative = growth inhibition, hits mostly inhibitors | 420,000 compounds, 12% hits | AID 686979; further: potency means the concentration at half of the fitted maximal effect; nearly all actives have a fitted effect of over 55% in size
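Chicken DT40 Tdp1-/- cells complemented with human TDP1, 400 cells/well, exposed to compounds plus 20 nM camptothecin for at least 48 h at 37 C; viability read as ATP content by CellTiter-Glo luminescence.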
HT1080-NT tox: kills 2HG-producing HT-1080-NT fibrosarcoma cells | 360,000 compounds, 1.6% hits | Potency, µM (doses to about 46.1 µM), inactives show at the highest dose activity, negative = less viability, hits mostly cytotoxic | HT-1080-NT fibrosarcoma viability, CellTiter-Glo ATP luminescence, 48 h;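 further: NT is the 2HG producing partner of a matched IDH1 knockdown line; potency means the concentration at half of the fitted maximal effect; 0% = DMSO-treated cells and -100% = media-only wells without cells; nearly all actives have a fitted effect of over 55% in size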
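Compounds were tested in concentration-response format on HT-1080-NT cells for 48 hours at 37 degrees C. Cell viability came from CellTiter-Glo luminescence; curves were classified by r2, response magnitude and activity.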
TDP1 cell noCPT: qHTS for Inhibitors of human tyrosyl-DNA phosphodiesterase 1 (TDP1): qHTS in cells in absence of CPT; Potency, µM (series often up to 46.2 µM), for the others: at the highest dose activity change, negative = growth inhibition, usual class: inhibitors; 420,000 compounds, 15% hits; DT40 Tdp1-/- hTDP1 cells, no CPT, ATP luminescence, 48 h; further: potency means the concentration at half of the fitted maximal effect; nearly all actives have a fitted effect of over 55% in size
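Growth kinetics read by CellTiter-Glo luminescence after ≥48 hr at 37 °C. Cells: DT40 Tdp1-/- stably carrying human TDP1, 400 per well, compound exposure in the absence of CPT (DMSO vehicle).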
HT1080 IDH1KD tx: kills HT-1080 cells with IDH1 knockdown. HT-1080 IDH1 knockdown viability, ATP luminescence, 48 h. Potency, µM (highest dose often 46.1 µM), without a hit: top-dose activity, negative = toxicity, actives largely listed as cytotoxic. 360,000 compounds, 2% hits. AID 686971;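 further: potency means the concentration at half of the fitted maximal effect; 0% = DMSO wells and -100% = cell-free medium wells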
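IDH1KD HT-1080 cells, 750/well, RPMI + 5% FBS; compound pinned after 2 h settling; 48 h, 37 °C; CellTiter-Glo luminescence; % activity normalised to DMSO and no-cell wells; curves fitted, classed by r2 and efficacy.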
IL1B secr inh: inhibitors of inflammasome signaling (IL-1 beta secretion); THP-1 LPS/ATP IL-1B secretion, AlphaLISA, 16 h; stronger effect = lower value; activity change, % at 57.5 µM; 360,000 compounds, 4.7% hits; AID 743279; in the data active means activity change below about -50%; inconclusive means mostly about -30% to -49%
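Secreted IL-1B measured by AlphaLISA bead assay after 16 h compound exposure of THP-1 cells; compounds (final up to 57.5 uM) added 1 h before LPS (250 ng/mL) and ATP (1.25 mM) stimulation; lower signal means less secretion.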
An asterisk follows results filed as active; ? = inconclusive; · = not tested or not shown; ! = not confirmed by another sample. An excerpt weighted towards active compounds, which were near 19% of everything screened. Unless noted, the call rests on the fitted dose curve; in most records, active means well fitted curve in the direction sought with a large enough effect; inconclusive means small, poorly fitted or top-dose-only effect, or another doubt; inactive means no such curve, though single readings can be large; an effect the other way counts as inactive or inconclusive. Unless noted, on the % scale 0 is the no-effect control and ±100 the full control effect.

SMILES | DT40 TDP1 CPT | HT1080-NT tox | TDP1 cell noCPT | HT1080 IDH1KD tx | IL1B secr inh
CC(=O)N1c2ccc(S(=O)(=O)N3CCC(C(=O)N4CCN(c5ccc(Cl)cc5)CC4)CC3)cc2CC1C (configuration not stated) | 16.4µM* | -3.8% | 5.17µM* | -16.6% | ?
Cc1cc(NC(=O)CSc2nc3c(c(=O)n2-c2ccccc2)SC(C)C3)no1 (configuration not stated) | ? | 1.4% | 20.6µM* | 4.2% | -2.3
c1ccc(NC2=NCCN2CC2CCC2)cc1 | 3.9% | 6.0% | -11.9% | 5.5% | 20.5
CCn1c(CN2CCOCC2)nc2cc(NC(=O)c3ccccc3[N+](=O)[O-])ccc21 | -20.9% | · | -17.3% | · | ·
COc1cccc(-c2cc3nc(NCCCN(C)C)n(C)c(=O)c3s2)c1 | ? | ? | ? | ? | -63.2*
O=C(Nc1cc(Sc2ccccn2)cc([N+](=O)[O-])c1)c1ccc(Cl)cc1 | ? | ? | 23.1µM* | ? | -65.8*
Nc1ncnc2c1ncn2[C@@H]1O[C@H](C(=O)N(CCC2=CCCCC2)CC2CC2)[C@@H](O)[C@H]1O | ? | 3.5% | 16.4µM* | 4.8% | 5.8
Cc1cccc(C)c1NC(=O)Cn1nc(-c2ccc(Cl)s2)ccc1=O | 1.5% | -5.8% | 10.7% | 4.4% | 41.7
COc1cccc(CNC(=O)Cn2ccc3cc(S(=O)(=O)N4CCCC4)ccc32)c1 | ? | -22.4% | ? | -2.1% | 16.8
O=C(Nc1ccc(Cl)cc1)c1ccc(-n2cccn2)c([N+](=O)[O-])c1 | 23.1µM* | ? | 14.6µM* | -27.8% | -21.0
COc1cccc(C(=O)N2CCc3cc(OC)c(OC)cc3C2COc2ccc3c(C)cc(=O)oc3c2)c1 (configuration not stated) | ? | · | 10.3µM* | · | ·
C[C@@]12C(=O)N(Cc3ccc(-c4ccccc4)cc3)CC(=O)N1[C@H](/C=C/c1ccccc1)[C@@H]1C(=O)N(c3ccccc3)C(=O)[C@@H]12 | ? | -28.6% | 23.1µM* | -10.7% | -6.8
Cc1ccc(/C=C/C(=O)Nc2nc3ccccc3[nH]2)cc1 | 13µM* | 13.0% | ? | 11.3% | -1.6
Cc1ncccc1C(=O)N1CCCC(CNC(=O)C2(c3ccc(Cl)cc3)CC2)C1 (configuration not stated) | -5.6% | -1.2% | -2.0% | 10.7% | 15.5
COc1ccc2c(c1)c(/C=N/Nc1ccc(C(=O)O)cc1)c(C)n2C | 10.0% | 11.5% | -15.3% | 10.7% | 12.6
COC(=O)CN(c1cc(Cl)ccc1OC)S(=O)(=O)c1ccc(C)cc1 | ? | 18.4µM* | 18.4µM* | 16.4µM* | 47.9
COc1ccc(CC(=O)OC(C)C(=O)NC2CCCCC2C)cc1 (configuration not stated) | 1.6% | 17.4% | -28.0% | 12.0% | 7.2
CC1(C(=O)NS(=O)(=O)c2ccccc2)CCN1C(=O)C1(c2ccc(Cl)cc2)CC1 (configuration not stated) | ? | -4.5% | -0.3% | 16.5% | 14.7
Cc1cc(=O)oc2c3c(cc(OCC(=O)NCC4CCC(C(=O)O)CC4)c12)OC(C)(C)CC3 (configuration not stated) | -0.7% | -8.6% | 1.3% | -2.1% | -0.2
CC(C)c1nc(SCC(=O)NCC2CCCO2)c2c(=O)n(C)c(=O)n(C)c2n1 (configuration not stated) | -27.5% | -1.5% | -22.5% | 1.6% | -1.0
COc1ccc(CNC(=O)C2CCN(S(=O)(=O)c3c(C)noc3/C=C/c3ccccc3F)CC2)cc1 | ? | · | -15.6% | · | ·
C=CCOc1cccn2c(N(C=O)Cc3ccc(OC)cc3)c(CC)nc12 | 18.4µM* | 4.5% | 11.6µM* | -8.6% | 44.8
Cc1ccc(CNc2nc3ccccc3n3nnnc23)cc1 | -23.4% | -1.9% | -22.1% | 3.3% | 15.7
CN1CCN(c2ccc(-c3cc(NC=O)c4ncc(-c5ccc(F)c(Cl)c5)n4c3)cc2)CC1 | 11.6µM* | ? | 16.4µM* | ? | 82.3
Cc1ccc(Cc2nc3ccccc3[nH]2)cc1 | 5.7% | -1.7% | ? | 4.6% | 24.7
SMILES | DT40 TDP1 CPT | HT1080-NT tox | TDP1 cell noCPT | HT1080 IDH1KD tx | IL1B secr inh
CN1CCN(c2ccc(S(=O)(=O)N3CCCCC3)cc2NC(=O)/C=C/c2ccc(Cl)c([N+](=O)[O-])c2)CC1 | ? | -15.0% | ? | ? | -80.7*
NC(=O)CN1CCN(C(=O)Nc2ccccc2)CC1 | 15.3% | -4.0% | -1.4% | -5.0% | -24.0
COc1ccc(NC(=O)CN(C)C(=O)c2cc(-c3cccs3)nn2-c2ccccc2)cc1 | ? | -9.0% | 14.6µM* | -11.6% | ?
Cc1ccc(-c2csc3ncnc(SCC(=O)c4ccc5c(c4)OCCO5)c23)cc1 | ? | -1.4% | ? | 7.1% | -4.3
CCOc1cc(C)ccc1OCc1nnc(SCC(=O)c2cccc([N+](=O)[O-])c2)n1C | -30.0% | ? | -15.5% | ? | -51.2*
CCN1CCN(c2cc(C)c3cc(NC(=S)NCc4cccs4)ccc3n2)CC1 | ? | -8.6% | 20.6µM* | -1.0% | -1.6
CCCC(C)c1oc(=O)cc(O)c1C (configuration not stated) | -8.4% | 10.8% | -12.4% | 8.0% | 25.1
Cn1nnc(NCc2cc(Br)ccc2OCc2ccccc2F)n1 | -28.5% | -0.3% | -10.3% | -7.7% | 4.1
OCc1cc(C(O)CNCCCCCCOCCCCc2ccccc2)ccc1O (configuration not stated) | 18.8µM*! | 16.4µM* | 13µM* | ? | -25.3
COc1ccc(CCNC(=O)Cc2c(C)c3cc4c(C)coc4c(C)c3oc2=O)cc1 | -11.1% | · | ? | · | ·
O=C(/C=C/c1ccc(S(=O)(=O)N2CCOCC2)cc1)NCc1ccc(Cl)cc1 | ? | -16.2% | 18.4µM* | -22.3% | -62.2*
Cc1cccc(OCC(=O)Nc2ccc3c(c2)nc(CCN2CCN(c4ccccn4)CC2)n3C)c1 | 23.1µM* | -20.6% | 18.4µM* | ? | ?
O=S(=O)(Nc1cccc2cccnc12)c1ccccc1 | 13µM* | 25.9µM* | 8.2µM* | 23.1µM* | -104.3*
CN1CCN(c2ccccc2NC(=O)c2ccc(N3CCCC3)c([N+](=O)[O-])c2)CC1 | ? | 13µM* | ? | ? | -77.9*
Nc1c(C(=O)NC2CCCC2)c2nc3ccccc3nc2n1/N=C/c1ccco1 | 0.9% | -2.4% | -28.1% | -4.6% | -14.6
CC(=O)N1CCCc2cc(S(=O)(=O)N3CCC(C)CC3)ccc21 | 2.9% | 8.9% | -4.1% | 12.5% | 14.5
[O-][n+]1cccc2ncc3cscc3c21 | -2.4% | 0.7% | 8.6% | 2.5% | 9.8
